Data as given in PubChem BioAssay AID504848 (National Center for Advancing Translational Sciences (NCATS), 2011).
In all, about 2,300 compounds went through this assay and about 1,400 (61%) were called active. Inconclusive results (about 29%) are left out. So high a share suggests a set chosen from earlier hits. The list shows a part of the results. Values without a mark were called inactive. The call rests on the fitted dose curve; in most records, active means well fitted inhibition curve with a large enough effect; inconclusive means small, poorly fitted or top-dose-only effect, or effect the other way; inactive means no such curve, though single readings can be large or run the other way.

assay: Confirmation screen for delayed death inhibitors of the malarial parasite plastid, 96 hour incubation; further: nearly all actives have a fitted effect of over 60% in size; settings: P. falciparum luciferase growth in erythrocytes; series mostly up to 28.7 µM; activity change, negative = inhibition: at the top concentration
Procedure, shortened: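 Erythrocytes infected with luciferase-expressing P. falciparum (2% hematocrit, 0.1% parasitemia final) in RPMI 1640 with 0.5% Albumax, exposed to compounds 96 h at 37 C, 5% CO2. Growth inhibition read as decreased luciferase luminescence.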
On the % scale 0 is the no-effect control and ±100 the full control effect; potency means the concentration at half of the fitted maximal effect.

| SMILES | Potency | activity change, negative = inhibition [%] |
| --- | --- | --- |
| COc1ccc(NC(=O)CN2CCN(S(=O)(=O)c3ccc(Br)cc3)CC2)c(OC)c1 | 7.94 µM (active) | – |
| CN1/C(=C\C(=O)CSc2cccc[n+]2[O-])C(C)(C)c2ccccc21 | 15.8 µM (active) | – |
| COc1ccc(C(=O)CSc2nnc(C3CCCCC3)n2N)c(OC)c1 | 3.16 µM (active) | – |
| CCOC(=O)c1c(NC(=S)N2CCCCC2)sc2c1CCN(C(=O)OCC)C2 | 3.98 µM (active) | – |
| COc1ccc([C@@]2(C(C)C)ON(c3ccccc3C(F)(F)F)C2=O)cc1 | 0.501 µM (active) | – |
| CC(=O)Nc1ccc(OCc2cccc3ccccc23)cc1 | 7.94 µM (active) | – |
| O=C(Nc1ccc(N2CCCCC2)c(Cl)c1)c1cccnc1 | 12.6 µM (active) | – |
| COc1cc(/C=C/C(=O)c2ccc(C)cc2)ccc1OCC#N | 12.6 µM (active) | – |
| COc1ccc(NC(=O)N2CCCc3cc(C)ccc32)c(OC)c1 | 12.6 µM (active) | – |
| CC(=O)Oc1ccc(-c2csc(Nc3cccnc3)n2)cc1 | – | 3.42 |
| Cc1cc(=O)n2nc(N3CCC(C(=O)NCCc4ccc(Cl)cc4)CC3)sc2n1 | 10 µM (active) | – |
| O=C(CNC(=O)c1cccc(S(=O)(=O)N2CCc3ccccc32)c1)Nc1ccc(F)c(F)c1F | 11.2 µM (active) | – |
| CCC(=O)N1c2ccccc2NC2=C(C(=O)CC(c3ccco3)C2)C1c1ccco1 (stereo not given) | 10 µM (active) | – |
| COc1ccc(CCNC(=O)C(=O)NCC2OCCN2S(=O)(=O)c2ccc3c(c2)OCCO3)cc1OC (stereo not given) | 11.2 µM (active) | – |
| CCCC(=O)N1CCN(c2ccc(NC(=O)c3ccc([N+](=O)[O-])o3)cc2Cl)CC1 | 8.91 µM (active) | – |
| CC(C)NC(=O)c1onc(CSc2cccc3ccccc23)c1C(=O)O | – | -18.8 |
| N#C/C(=C\c1ccccn1)c1ccccn1 | 11.2 µM (active) | – |
| O=C(COc1cccc2ccccc12)Nc1ccc(Cl)cc1C(=O)O | – | 2.28 |
| O=C(NC1CCCC1)C(c1ccncc1)N(Cc1ccco1)C(=O)c1ccc(-c2ccccc2)[nH]1 (stereo not given) | 7.94 µM (active) | – |
| Cc1ccc(C)c(N2CCN(S(=O)(=O)c3ccc4c(c3)NC(=O)CS4)CC2)c1 | 8.91 µM (active) | – |

| SMILES | Potency | activity change, negative = inhibition [%] |
| --- | --- | --- |
| CCOc1ccc(/C=N/OCC(=O)Nc2ccc(OCc3ccccc3)cc2)cc1OC | 3.55 µM (active) | – |
| CN1c2ccccc2C(C)(C)C12CC(c1ccc(S(=O)(=O)N3CCCCC3)cc1)=NO2 (stereo not given) | 5.01 µM (active) | – |
| CC1(C)CC(=O)C2=C(C1)OC1=C(C(=O)CC(C)(C)C1)C2c1ccc(O)cc1O | 7.08 µM (active) | – |
| O=C(c1ccccc1Br)N1CCN(c2ccccn2)CC1 | – | -19.7 |
| COc1ccc(NC(=O)CCCn2cc([N+](=O)[O-])cn2)cc1 | – | -11.8 |
| COc1ccc(S(=O)(=O)N/N=C(/C)c2ccco2)cc1 | – | -15.7 |
| Cc1occc1C(=O)NC1CCCN(Cc2ccc(CC(C)C)cc2)C1 (stereo not given) | 12.6 µM (active) | – |
| Nc1nc(SCC(=O)NCC2CCCO2)[nH]c(=O)c1NC(=O)c1ccc(F)c(F)c1 (stereo not given) | 7.94 µM (active) | – |
| COc1ccc(C(C)(C)C)cc1NC(=O)c1[nH]c(C)c(C(C)=O)c1C | 4.47 µM (active) | – |
| Cc1ccc(S(=O)(=O)N2CCN(c3ccc(C(=O)N4CCOCC4)cc3[N+](=O)[O-])CC2)cc1 | 4.47 µM (active) | – |
| C#CC[N+]1(CC#Cc2ccc(C#CC[N+]3(CC#C)CCOCC3)cc2)CCOCC1 | 5.62 µM (active) | – |
| CC(C)C1N=C(c2ccc3c(c2)OCO3)CC(c2ccccc2O)N1 (stereo not given) | 14.1 µM (active) | – |
| CN(C)c1ccc(NC(=S)NC23CC4CC(CC(C4)C2)C3)cc1 | 1.58 µM (active) | – |
| CCN1C(=O)[C@@H]2Cc3c([nH]c4ccccc34)C(c3ccc(OC)cc3)N2C1=S (stereo not given in full) | 11.2 µM (active) | – |
| C=C1c2c(Cl)ccc(O)c2C(O)=C2C(=O)[C@@]3(O)C(O)=C(C(N)=O)C(=O)[C@@H](N(C)C)[C@@H]3[C@@H](O)[C@H]12 | 2 µM (active) | – |
| C[C@@H]1CCC2[C@@H](C)[C@@H](O)O[C@@H]3O[C@@]4(C)CC[C@@H]1[C@@]23OO4 (stereo not given in full) | 0.0251 µM (active) | – |
| OCCNC(=S)Nc1ccc(Cl)c(Cl)c1 | 2.24 µM (active) | – |
| Cc1nn(-c2ccccc2)c(C)c1/C=N/n1c(-c2ccccc2Br)n[nH]c1=S | 11.2 µM (active) | – |
| Cc1[nH]c(C)c(C(=O)/C=C/c2ccc([N+](=O)[O-])cc2)c1C | 7.94 µM (active) | – |
| COc1ccc2cc3[n+](cc2c1OC)CCc1cc2c(cc1-3)OCO2 | 0.501 µM (active) | – |

| SMILES | Potency | activity change, negative = inhibition [%] |
| --- | --- | --- |
| COc1ccc(C(=O)NC2CCCc3c2cnn3-c2cccc(C)c2C)o1 (stereo not given) | 12.6 µM (active) | – |
| CN(C)S(=O)(=O)c1cc(NC(=O)c2cc(=O)c3ccccc3o2)ccc1Cl | 5.01 µM (active) | – |
| N#C/C(=C\c1c(Oc2ccccc2Cl)nc2ccccn2c1=O)C(=O)NC1CCS(=O)(=O)C1 (stereo not given) | 12.6 µM (active) | – |
| COCCNC(=O)/C(C#N)=C/C=C/c1ccccc1[N+](=O)[O-] | 10 µM (active) | – |
| CN1C(=O)C(C)(C)c2cc(S(=O)(=O)NCC3CCC(C(=O)NCc4ccc(F)cc4)CC3)ccc21 (stereo not given) | 11.2 µM (active) | – |
| CC1CN(C(=O)N2c3ccccc3Sc3ccccc32)CC(C)O1 (stereo not given) | 10 µM (active) | – |
| COc1ccc(C)cc1S(=O)(=O)Nc1cccc(-c2ccc(N3CCCCCC3)nn2)c1 | 10 µM (active) | – |
| CCOC(=O)C1CCN(c2cc3c(cc2NC(=O)c2ccccc2Cl)n(C)c(=O)n3C)CC1 | 7.94 µM (active) | – |
| CC(C)N(c1ccccc1)c1ccc(NC(=O)CCl)cc1 | 2.51 µM (active) | – |
| CN1C(=O)Cc2cc(S(=O)(=O)N3CCN(c4cccc(C(F)(F)F)c4)CC3)ccc21 | 12.6 µM (active) | – |
| CC1CCN(C(=O)Cn2c(=O)oc3cc(S(=O)(=O)N4CCCCC4)ccc32)CC1 | 12.6 µM (active) | – |
| CCOc1ccc(-c2cc(C(=O)N/N=C(\C)c3cccnc3)c3ccccc3n2)c(OCC)c1 | 14.1 µM (active) | – |
| Cc1ccc(S(=O)(=O)N2CCN(C(=O)CCc3c[nH]c4ccccc34)CC2)c(C)c1 | 14.1 µM (active) | – |
| COC(=O)Cc1ccc(NC(=O)C(c2ccccc2)c2ccccc2)cc1 | 10 µM (active) | – |
| O=C(Cn1c(=O)sc2ccccc21)Nc1nc2c(s1)CCCC2 | – | 19.7 |
| O=C(CCNC(=O)c1ccc(Cl)cc1)NC1CCCc2ccccc21 (stereo not given) | 12.6 µM (active) | – |
| Cc1ccc(NC(=O)C(=Cc2ccc(C(=O)O)cc2)C(=O)Nc2ccc(C)cc2C)c(C)c1 | 6.31 µM (active) | – |
| O=C(CCl)Nc1ccc(Sc2ccc(NC(=O)CCl)cc2)cc1 | 2.51 µM (active) | – |
| Cc1nn(CCC(=O)NCc2ccc(N(C)C)cc2)c(=O)c2nn(-c3ccccc3)c(C)c12 | 8.91 µM (active) | – |
| CCC(=O)Nc1cccc(C2=NOC3(C2)C[C@@H](C(N)=O)N(C(=O)c2cc([N+](=O)[O-])cc([N+](=O)[O-])c2C)C3)c1 (stereo not given in full) | 11.2 µM (active) | – |
